Screen size: about 360,000 compounds; about 17,000 (4.7%) were called active. Inconclusive results (about 5%) are left out. This excerpt belongs to a sample that is enriched for actives. A number with no mark means an inactive call. Rule as the data show it: active = activity change below about -50%; inconclusive = mostly about -30% to -49%; inactive = weaker than that.
% is scaled to controls: 0 for no effect and ±100 for the full control effect.

A short description of this experiment: qHTS for Inhibitors of Inflammasome Signaling: IL-1-beta AlphaLISA Primary Screen. The following applies: THP-1 LPS/ATP IL-1B secretion, 16 h; at 57.5 µM, hits give low values. An excerpt: Inflammasomes are a set of intracellular multi-protein complexes that enable autocatalytic activation of inflammatory caspases and drive the innate immune response to counter harmful agents. […] A qHTS assay, based on AlphaLISA technology, was developed to screen the Molecular Libraries Small Molecule Repository (MLSMR) to look for novel inflammasome inhibitors. The assay detects IL-1B using AlphaLISA anti-IL-1B acceptor and donor beads. A decreased emission signal, indicating reduced IL-1B secretion, is the desired outcome for this assay. NIH Chemical Genomics Center [NCGC] NIH Molecular Libraries Probe Centers Network [MLPCN] MLPCN Grant: MH095513 Assay Provider: Shyam Biswal Ph.D., Johns Hopkins University Immunity. 2012 Jul 27;37(1):85-95. PMID: 22819042 [2] Curr Pharm Des. 2012;18(16):2320-8. PMID: 22390695
Three microliters containing 3000 THP-1 cells were dispensed into the wells of solid, white, tissue culture treated Greiner 1,536-well plates. Library compounds and positive control, Glyburide, were pin-transferred (23 nL) by a Kalypsys pin-tool equipped with a 1,536-pin array, resulting in final compound concentration ranges of 2.5 nM to 57.5 uM. After 1 hr of cell culture incubation (37 °C, 5% CO2), 1 microL of 1 microg/mL lipopolysaccharide (250 ng/mL, final) and 5 mM ATP (1.25 mM, final) were added to stimulate the cells. After 16 hr of cell culture incubation with the compounds, 1.5 uL of anti-IL-1B acceptor beads (6 ug/mL, final) and biotinylated antibody (0.6 nM, final) were added to the plate, followed by a 1 hr incubation at ambient temperature. To detect the secreted IL-1B, 1.5 uL of AlphaLISA SA-Donor beads (24 ug/mL, final) were added, followed by 30 min of incubation in the dark at ambient temperature. The AlphaLISA signal was read by a PerkinElmer EnVision plate reader with an ultrasensitive luminescence detector and 1536 Plate HTS AlphaScreen aperture (excitation of 680nm and emission of 615nm).
Turning to `C=CCC1(C(=O)N(C)Cc2ccccc2)CCN(C(=O)OC(C)(C)C)CC1`, the activity change was -21.2%.

As to `CC(=O)Nc1cccc(-c2cc(NC(C)=O)c3ncc(-c4ccccc4)n3c2)c1`, the activity change was 12.6%.

For the compound `COc1ccc(N(C)S(=O)(=O)c2ccc3c(c2)CC(C)N3C(=O)C2CC2)c(OC)c1` (stereo not drawn), the activity change was -63.4% (active).

For `CN1OC[C@@H]2CN(C(=O)c3ccc(-c4ccccc4)cc3)[C@H](c3ccc(-c4cccc(F)c4)cc3)C[C@@H]21`, the activity change is 56.8%.

For `Cc1cccc(C)c1N1CCN(S(=O)(=O)N2CCCCC2)CC1`, the activity change was -53.3% (active).

`Cc1sc2ncnc(N3CCC(C(=O)Nc4ccc(F)cc4Cl)CC3)c2c1C`: the activity change is -10.9%.

Turning to `C=CCC[C@@H](Cc1ccc(F)cc1)C(=O)OC[C@@H](C)NC(=O)[C@H](CC=C)CC(=O)N(CCO)Cc1ccccc1`, the activity change is -24.1%.

On to `NC(N)=N/N=C/c1ccc(OCc2ccc(Cl)cc2Cl)cc1`, for which the activity change is -97.9% (active).

Turning to `O=C(COc1ccccc1Cl)Nn1cnnc1`, the activity change was 26.3%.

Take `O=C(CCc1ccccc1)Nc1ncc([N+](=O)[O-])s1`: the activity change is -59.9% (active).

`Cc1ccc(SC(CC(=O)c2ccc(C(C)(C)C)cc2)C(=O)O)cc1` (stereo not drawn): the activity change is -93.8% (active).

`CN(Cc1ccccc1)C(=O)CSc1nc2ccccc2[nH]1`: the activity change is -8.05%.

`O=C(Cc1ccc(Cl)cc1)c1ccccc1`: the activity change is -14.1%.

For `CCCc1cc(-c2nc(-c3ccc(C)cc3)cs2)ccn1`, the activity change is 19.6%.

`CCOC(=O)c1ccccc1NC(=O)COC(=O)CCC(=O)N1CCOCC1`: the activity change is -2.88%.

As for `Nc1ncnc2c1ncn2[C@@H]1O[C@H](C(=O)N2CCCN(Cc3ccccc3F)CC2)[C@@H](O)[C@H]1O`, the activity change was 2.81%.

With `CC(C)Oc1ccc(CCc2n[nH]c(=S)n2Cc2ccccc2)cc1`, the activity change was 16.3%.

On to `CCc1ccc2c(c1)cc(CN(C(=S)Nc1ccccc1Cl)C1CC1)c1nnnn12`, for which the activity change was 14.3%.

Take `COc1ccc(C(CNC(=O)c2ccc(OCc3cscn3)cc2)N2CCCC2)cc1` (stereo not drawn): the activity change was -24.7%.

For the compound `C[C@@H]1CN([C@@H](C)CO)C(=O)CCCn2cc(nn2)CO[C@H]1CN(C)S(=O)(=O)c1ccc(-n2cccn2)cc1`, the activity change is -5.6%.

For `COC(=O)[C@@]12C[C@@H](CC(=O)N3CCCCC3)C(=O)N(Cc3ccc4c(c3)OCO4)C1=CCC(C)(C)C2`, the activity change was -13.6%.

`CCCC[C@@H]1CN=C(N)N1CCCC`: the activity change is 15.9%.

Consider `COCCNC(=O)C1CCCN(Cc2ccccc2Cl)CC1` (stereo not drawn), for which the activity change was 21.5%.

As to `CN(C)C(=S)N=c1ssc(=S)n1Cc1ccco1`, the activity change was 1.33%.

Regarding `COc1ccccc1N1N=C(c2cccs2)CC1c1ccccc1` (stereo not drawn), the activity change is 24%.

For `Cc1ccnc(NC(=O)c2ccc(Cl)c([N+](=O)[O-])c2)c1`, the activity change was -78.4% (active).

In the case of `c1ccc(Cc2ccc(OCCn3ccnc3)cc2)cc1`, the activity change was -57.5% (active).

As for `O=S(=O)(NCc1ccco1)c1cnc(Cl)c(Cl)c1`, the activity change is -67.1% (active).

With `N#Cc1c(N)n(CCOC(=O)c2ccc(Cl)cc2)c2nc3ccccc3nc12`, the activity change was -16.3%.

In the case of `CN(CC(=O)NCc1ccc2c(c1)OCO2)CC(=O)Nc1ccc(F)c(F)c1F`, the activity change was -7.29%.

In the case of `COc1ccc(/C=C2/SC(=O)N(CCCCCC(=O)Nc3ccccc3C(=O)O)C2=S)cc1`, the activity change was 34.4%.

Consider `O=c1[nH]c(=S)[nH]c(O)c1/C=C1\C=Nc2ccccc21`, for which the activity change is -3.38%.

For the compound `Cc1ccc(C2C(C#N)C(C#N)N3CCCN23)cc1` (stereo not drawn), the activity change is 0.442%.

Regarding `Cc1cc(NC(=O)/C=C/C(=O)N(c2ccccc2C)C(C(=O)NC2CCCC2)c2ccc(F)cc2)no1` (stereo not drawn), the activity change is -95.1% (active).

With `O=C(N/N=C/c1ccc(Cl)cc1)c1nc2ccc([N+](=O)[O-])cc2c(=O)[nH]1`, the activity change was 7.76%.

As for `CCOC(=O)C1(CCOC)CCN(Cc2ccc(C(=O)OC)cc2)CC1`, the activity change is 4.83%.

With `Cc1cc(C(=O)O)ccc1[N+](=O)[O-]`, the activity change was -16.6%.

Consider `COc1ccc(Cl)cc1NC(=O)NCC1CCN(Cc2ccccc2F)CC1`, for which the activity change is -22.8%.

On to `O=C(O)C(c1cccs1)C1(O)CCCCC1` (stereo not drawn), for which the activity change was 5.75%.

`COc1ccc(C(=O)CCC(=O)Nc2ccc(Cl)cc2)cc1`: the activity change was 4.81%.

Regarding `COc1ccc(C2=Nc3ccccc3NC(=O)C2N(C(=O)c2cc3ccccc3[nH]2)c2ccccc2)cc1` (stereo not drawn), the activity change was 16.6%.

Regarding `Cc1cc(Nc2ccc(C)c(C)c2)n2ncnc2n1`, the activity change was 3.66%.

As to `Cc1ccc(N2CCN(c3ccc(C)cc3)C2c2ccccn2)cc1`, the activity change is -6.85%.

As for `CCC1OC(C2CC2)CC2=C1C(=O)OC(C)(C)O2` (stereo not drawn), the activity change is 29.6%.

Turning to `O=C(c1cc(-c2ccc(Cl)s2)nc2ccccc12)N1CCOCC1`, the activity change was -70.8% (active).

For `CC(=O)O[C@]1(C(C)=O)CC[C@H]2[C@@H]3C=C(C)C4=CC(=O)CC[C@]4(C)[C@H]3CC[C@@]21C`, the activity change was -10.2%.

As to `COc1ccc(NC(=O)C2Cc3c(-c4cccc(NC(C)=O)c4)ccnc3O2)cc1OC` (stereo not drawn), the activity change was -14.1%.

For the compound `CC(=O)NC(CC(=O)Nc1nc(-c2ccccc2)c(C(C)=O)s1)c1ccccc1` (stereo not drawn), the activity change is -10.6%.

For `COc1ccc(-c2nc3cnccn3c2NC(C)(C)CC(C)(C)C)cc1O`, the activity change was -71.3% (active).

Turning to `CC(C)(c1ccccc1)c1ccc(OCCN)cc1`, the activity change is -93.8% (active).

Take `Cc1ccc(CCN2CC(C(=O)O)CC2=O)cc1` (stereo not drawn): the activity change is -6.28%.

With `COc1ccc(-c2csc(Cc3nc(O)cs3)n2)cc1`, the activity change was -95.7% (active).

Take `Cn1c(=N)n(CC(O)c2ccccc2)c2ccccc21` (stereo not drawn): the activity change was 35.9%.

For the compound `CC=CCn1c(SCCCc2ccccc2)nc2c1c(=O)[nH]c(=O)n2C`, the activity change is 34.7%.

Take `O=C(c1ccc(Cl)cc1)c1ccc(OCC(O)CN2CCCCC2)cc1` (stereo not drawn): the activity change was -52.5% (active).

On to `S=C(NCCCc1ccccc1)Nc1ccc(Br)cc1`, for which the activity change was -85.8% (active).

Turning to `CCOC(=O)[C@]12CCCC=C1N(Cc1ccc(Cl)cc1Cl)C(=O)[C@H](CC(=O)N1CCCCC1)C2`, the activity change is -12.7%.

`CN(C)c1ccc(CNC(=O)CN2C(=O)COc3ccc(S(=O)(=O)N4CCCC4)cc32)cc1`: the activity change was 12.9%.

Consider `C[C@H]1CN([C@@H](C)CO)C(=O)CCCn2nncc2CO[C@@H]1CN(C)S(=O)(=O)c1cccc(C#N)c1`, for which the activity change is 22.7%.

With `COc1cccc(/C=C2\C=C(c3ccc(C)cc3)OC2=O)c1OC(C)=O`, the activity change is -5.9%.

Consider `CCCOc1ccc(F)cc1-c1cc(C(=O)Nc2ccc(F)c(Cl)c2)[nH]n1`, for which the activity change is -11.9%.

As for `Cc1cc(C)c(C=NNc2nc3c([nH]2)c(=O)n(C)c(=O)n3C)c(C)c1`, the activity change was -9.11%.

As to `Cc1sc2nc(-c3ccccc3F)oc(=O)c2c1C`, the activity change was 43.9%.

As for `COc1ccc(-c2cc(NC=O)c3ncc(-c4ccccc4)n3c2)cc1OC`, the activity change was -59.3% (active).

For `CC(C)CC1C(=O)N(Cc2cn(CC3CCCCC3)nn2)CCS(=O)(=O)N1Cc1ccc(-c2ccc(Cl)cc2)cc1` (stereo not drawn), the activity change is -2.11%.

Turning to `COc1ccc(CNC2CCCCC2)cc1`, the activity change was -4.21%.

For the compound `COc1ccc2c(c1)C(=O)Nc1cc(Cl)ccc1N2`, the activity change was -52.1% (active).

As to `COC(=O)c1ccc2nc(-c3ccc(Cl)cc3)c(Cc3cccc(F)c3)n2c1`, the activity change is 58.6%.

For the compound `CCCCc1ccc(S(=O)(=O)NC(=O)C2(C)CCN2C(=O)c2c(C)noc2C)cc1` (stereo not drawn), the activity change was 24.9%.

Turning to `CNc1cncc(-c2ccc(NS(C)(=O)=O)cc2)n1`, the activity change was 6.32%.

Regarding `CC(C)C(C)(C#N)NC(=O)CSc1nc2scc(-c3ccccc3)c2c(=O)[nH]1` (stereo not drawn), the activity change is 18.7%.

As to `COc1nc(N=C(N)N)nc2c(C)cccc12`, the activity change is -63.3% (active).

In the case of `CCOc1ccc(Br)cc1S(=O)(=O)Nc1cccc(S(=O)(=O)N(CC)CC)c1`, the activity change was -3.12%.

On to `Cc1cc(Br)cn2c(Cc3cccc(F)c3)c(-c3cccc(Br)c3)nc12`, for which the activity change was 25.5%.

With `CC1(C(=O)NCc2ccco2)Cc2c(-c3ccc4c(c3)OCO4)ccnc2O1` (stereo not drawn), the activity change is 7.16%.

On to `CCOC(=O)Cc1csc(NC(NC(=O)OCC)(C(F)(F)F)C(F)(F)F)n1`, for which the activity change is 2.86%.

As for `COc1ccccc1C(=O)Nn1c(-c2cccs2)nc2ccccc2c1=O`, the activity change was -3.33%.

Turning to `Nc1nnc(SCC(=O)Nc2ccc3nc(SCC(=O)Nc4ccccc4)sc3c2)s1`, the activity change is -29.4%.

Take `O=[N+]([O-])c1ccc(NCCCN2CCOCC2)c(Cl)c1`: the activity change is -21.3%.

Regarding `CC1CN(Cc2ccco2)C(=S)N(c2ccccc2)C1=O` (stereo not drawn), the activity change is 3.29%.

As for `C[C@H]1CN([C@@H](C)CO)C(=O)CCCn2nncc2CO[C@@H]1CN(C)Cc1ccc(Oc2ccccc2)cc1`, the activity change is 8.16%.

Regarding `CC(=O)Nc1cccc(-c2ccnc3c2CC(C)(C(=O)NCc2ccccc2)O3)c1` (stereo not drawn), the activity change is 92.1%.

Turning to `O=C(Nc1ccc(S(=O)(=O)NCC2CCCO2)cc1)c1ccc(F)cc1` (stereo not drawn), the activity change was 11.6%.

Turning to `CC(C)CN1C(=O)CN(S(C)(=O)=O)CC1(C)C(=O)NCc1ccccc1` (stereo not drawn), the activity change is 37.5%.

In the case of `O=C(Nc1ccc(Cl)c(C(F)(F)F)c1)C1Cc2c(-c3ccccc3Oc3ccccc3)ccnc2O1` (stereo not drawn), the activity change is -13.9%.

In the case of `CC(C)(C)c1ccc(/C=C/C(=O)NCCCn2ccnc2)cc1`, the activity change was -13.5%.

For `COc1ccc(-n2cnc3cc(NCc4ccco4)ccc32)cc1`, the activity change is -17.9%.

`N#Cc1ccc(-c2nc3c(Cl)cc(C(F)(F)F)cn3c2Cc2ccccc2C(F)(F)F)cc1`: the activity change was 23.1%.

Values taken from PubChem BioAssay AID743279 (National Center for Advancing Translational Sciences (NCATS), 2014).
